# ROS inducer = ROS inducers in U2OS cancer cells, primary screen, cell-based, H2DCF-DA fluorescence | ROS induction (% of piperlongumine), % at 10 µM | actives 2% (n = 46,000) | AID 624156, 2012 | U2OS ROS induction; in the data active = ROS induction above about 79%, passing the limit was not always enough; inconclusive = no clear call, values can overlap the other calls;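 note: 0% = DMSO vehicle median and 100% = reference compound median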
# YB-1 expr inh = inhibitors of YB-1 gene expression, primary screen, cell-based, fluorescence; AID 434959, 2010; actives 0.37% (n = 30,000); delta delta Cp (YB-1 minus CDIP) (no concentration beside the values); U2OS, qRT-PCR YB-1 vs CDIP delta delta Cp, 16 h; stronger effect = higher value; zero = DMSO, each unit about twofold;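 active = delta delta Cp rounded down to an integer at or above 3, about 3 SD of DMSO wells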;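 note: higher means less YB-1 transcript or more CDIP transcript relative to DMSO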
# The depositor's hits bear a star; ? = inconclusive; · = not tested or not shown. A selection: hits, their analogues and other compounds. The true share with any hit is near 2.1%.
SMILES,ROS inducer,YB-1 expr inh
CC(C)(CN=C1NS(=O)(=O)c2ccccc21)CNC(=O)c1ccccc1Cl,0,·
COC(=O)C(CC#Cc1ccc2c(c1)[C@]1(C(=O)N2)[C@H](c2ccccc2OCCO)N2[C@H](c3ccccc3)[C@H](c3ccccc3)OC(=O)[C@H]2[C@@H]1C(=O)N1CCc2cc(OC)c(OC)cc2C1)C(=O)OC,175*,-0.24
CC(C)NC(=O)Nc1ccc2c(c1)CC(=O)N([C@H](C)CO)C[C@@H](C)[C@@H](CN(C)Cc1ccc(Oc3ccccc3)cc1)O2,129*,-0.16
O=C(NCCN1CCOCC1)c1cnn2c(C(F)F)cc(-c3ccccc3)nc12,67,·
Cc1cccc(CCNC(=O)CCc2nnc3n(Cc4ccccc4)c(=O)c4ccccc4n23)c1,31,·
COc1ccc(S(=O)(=O)Nc2ccc3c(c2)C(=O)N([C@H](C)CO)C[C@@H](C)[C@@H](CN(C)Cc2ccc(Oc4ccccc4)cc2)O3)cc1,32,-0.42
c1ccc(Oc2ncnc3sc4c(c23)CCCC4)cc1,6,·
COc1ccc(NC(=O)COc2ccc3ccccc3c2Br)c([N+](=O)[O-])c1,-4,·
O=C(NCc1ccccn1)c1cc(-c2ccccc2)on1,-7,·
C[C@H]1CN([C@@H](C)CO)C(=O)Cc2cc(NC(=O)Cc3ccccc3)ccc2O[C@H]1CN(C)C(=O)Nc1ccccc1,8,-0.09
C[C@@H]1CN([C@@H](C)CO)C(=O)Cc2cc(NS(=O)(=O)c3ccccc3)ccc2O[C@@H]1CN(C)S(=O)(=O)c1ccc(F)cc1,14,0.069
Cc1c(Cl)cccc1NC(=O)c1cccnc1Cl,-3,·
CCC(Sc1nnc(N)s1)C(=O)Nc1sc2c(c1C#N)CCCC2 (stereo unspecified),-4,·
C[C@@H]1O[C@@H](O[C@H]2[C@@H]3C=CO[C@@H](O[C@@H]4O[C@H](CO)[C@@H](O)[C@H](O)[C@H]4O)[C@@H]3[C@@]3(CO)O[C@@H]23)[C@H](O)[C@H](OC(=O)/C=C/c2ccc(O)cc2)[C@H]1O,88*,0.37
Cc1ccc(OCC(O)CN2C(C)CCCC2C)c(C)c1 (stereo unspecified),-3,·
COc1ccc(S(=O)(=O)N(CCC(=O)O)Cc2ccco2)cc1OC,-13,·
CSc1nc2ccccc2n1CCO,-2,·
COc1ccc(OC)c(N(CC(=O)Nc2cccc(Cl)c2Cl)S(C)(=O)=O)c1,-7,·
COc1cc2c(cc1OC)N1C(=O)C[C@]34C=CCN5CC[C@@H]2[C@@H](CC3)[C@]514,86*,0.16
CC(C)(C)c1ccc(S(=O)(=O)N2CCN(c3ccc([N+](=O)[O-])c(NCc4cccnc4)c3)CC2)cc1,98*,·
Cn1c(CSc2cc(C(F)(F)F)nc3ccccc23)nnc1SCC(=O)c1ccccc1,18,·
NC(=O)C1CCN(C(=O)c2cccc(Cl)c2)CC1,-2,·
CCOC(=O)c1nn(-c2ccccc2)c(C#N)c1NC(=O)c1nn(CC)cc1Br,166*,-0.27
O=C1Nc2ccccc2C1(O)C/C(=N/O)c1ccco1 (stereo unspecified),-22,·
Cc1noc(C)c1NC(=O)Nc1ccc2c(c1)CC(=O)N([C@H](C)CO)C[C@@H](C)[C@H](CN(C)S(C)(=O)=O)O2,33,0.52
SMILES,ROS inducer,YB-1 expr inh
Cc1ccc(Sc2c(CS(=O)(=O)c3ccccc3)[nH]c3ccccc23)cc1,-1,·
C[C@@H]1CN([C@H](C)CO)C(=O)c2cccc(NC(=O)C3CCOCC3)c2O[C@H]1CN(C)Cc1ccc(-c2ccccc2)cc1,100*,0.35
C=C(C)C(=O)O[C@H]1[C@H]2C(=C)C(=O)O[C@@H]2C[C@@H](C)/C=C/C(=O)[C@](C)(O)[C@@H]1OC(=O)C(=C)C,56,0.48
COc1ccc(S(=O)(=O)Nc2ccc3c(c2)C(=O)N([C@@H](C)CO)C[C@@H](C)[C@H](CN(C)S(=O)(=O)c2ccc(F)cc2)O3)cc1,2,0.1
C[C@@H]1CN([C@H](C)CO)C(=O)Cc2cc(NC(=O)Cc3ccccc3)ccc2O[C@@H]1CN(C)Cc1ccc(-c2ccccc2)cc1,203*,0.28
C[C@H]1CN([C@@H](C)CO)C(=O)c2cccc(NS(=O)(=O)c3ccc(F)cc3)c2O[C@@H]1CN(C)Cc1ccc(-c2ccccc2)cc1,105*,0.29
CN(C)CCCn1cc(C2=C(c3c[nH]c4ccccc34)C(=O)NC2=O)c2ccccc21,81*,0.61
CCOc1ccc(-c2cc3[nH]c(=O)n(-c4ccccc4C(F)(F)F)c(=O)c3s2)cc1,20,·
C[C@@H]1CN([C@@H](C)CO)C(=O)Cc2cc(NC(=O)Nc3cccc4ccccc34)ccc2O[C@@H]1CN(C)C(=O)Nc1ccc(C(F)(F)F)cc1,162*,0.26
C[C@@H]1CCCCO[C@@H](CN(C)S(=O)(=O)c2cn(C)cn2)[C@@H](C)CN([C@H](C)CO)C(=O)c2cc(NC(=O)C3CCCCC3)ccc2O1,126*,-0.68
O=C(/C=C/c1ccccc1Cl)N1CCCCC1,-13,·
CCC(Sc1nnnn1-c1ccccc1)C(=O)Nc1sc2c(c1C#N)CCCC2 (stereo unspecified),95*,0.18
O=C(/C=c1\[nH]/c(=C/c2ccc(F)cc2)c(=O)[nH]c1=O)c1ccccc1,63,·
CCOC(=O)c1c(NC(=O)c2nn(CC)cc2Br)c(C#N)nn1-c1ccccc1,125*,·
CC(=O)O[C@H]1[C@H](Oc2ccccc2COC(=O)C2(O)C=CCCC2=O)O[C@H](COC(=O)C2(O)C=CCCC2=O)[C@@H](O)[C@@H]1O (stereo partly specified),89*,0.081
Cc1noc(C)c1S(=O)(=O)N(C)C[C@@H]1Oc2c(NC(=O)c3ccc(-c4nccs4)cc3)cccc2C(=O)N([C@H](C)CO)C[C@@H]1C,43,-0.13
COc1ccc(S(=O)(=O)N(C)C[C@H]2Oc3ccc(NC(=O)Nc4ccc(F)cc4)cc3C(=O)N([C@H](C)CO)C[C@@H]2C)cc1,38,-0.33
COC(=O)c1cc2occc2n1Cc1ccccc1,-5,·
C=CCSc1nnc2c(n1)OC(c1ccc(-c3ccc(F)cc3)o1)N(C(C)=O)c1ccccc1-2 (stereo unspecified),118*,0.17
C[C@@H]1CCCCO[C@@H](CN(C)Cc2ccc(Cl)c(Cl)c2)[C@@H](C)CN([C@H](C)CO)C(=O)c2cc(NC(=O)Cc3ccccc3)ccc2O1,131*,0.36
COc1ccc(S(=O)(=O)N(C)C[C@H]2Oc3ccc(N(C)C)cc3CC(=O)N([C@H](C)CO)C[C@H]2C)cc1,-6,-0.25
C[C@H]1CN([C@@H](C)CO)C(=O)c2cccc(NC(=O)Nc3cccc4ccccc34)c2O[C@H]1CN(C)S(=O)(=O)c1ccc(F)cc1,-4,-0.22
O=C(CCc1nnc2n(Cc3ccc(F)cc3)c(=O)c3ccccc3n12)NC1CCCCCC1,-12,·
O=c1c2ccccc2nc(SCc2ccc3c(c2)OCO3)n1-c1ccccc1,107*,-0.6
O=C(Cc1ccccc1)NC1(C(=O)Nc2cccc(Cl)c2)CCCCC1,-7,·
SMILES,ROS inducer,YB-1 expr inh
NC(N)=Nc1nc2ccccc2c(=O)[nH]1,-10,·
Nc1c(C(=O)c2ccccc2)sc2nc3c(cc12)CCCC3,42,·
COc1ccccc1NC(=O)CSc1ncnc2c1nnn2Cc1ccccc1,50,·
COc1ccc(Cn2cc(-c3ccccc3)nn2)cc1,0,·
COC(=O)c1ccc(C(=O)OC)c(NC(=O)c2cnn3c(C(F)F)cc(-c4ccc(C)cc4)nc23)c1,-10,·
Nc1nc(SC/C=C/c2ccccc2)nc2sc3c(c12)CCCC3,15,·
C[C@@H]1CN([C@H](C)CO)C(=O)c2cccc(NC(=O)C3CCOCC3)c2O[C@@H]1CN(C)C(=O)NC1CCCCC1,-12,11*
CC(CO)CCCC(C)(O)c1ccc(C(=O)O)cc1O (stereo unspecified),-7,-0.09
CC(=O)O[C@H]1[C@H](Oc2ccccc2COC(=O)C2(O)C=CCCC2=O)O[C@H](CO)[C@@H](O)[C@@H]1O (stereo partly specified),-5,-0.46
C=CCSc1c2c(c(C#N)c3nc4ccccc4n13)CCC2,103*,0.2
Fc1ccc(-c2oncc2-c2nnnn2-c2ccc(Cl)cc2)cc1,-1,·
CCCc1cc(=O)[nH]c(/N=C(\N)Nc2cccc(C(F)(F)F)c2)n1,-4,·
O=C1O[C@H](c2ccccc2)[C@H](c2ccccc2)N2[C@H]1[C@@H](C(=O)N1CCCCCCC1)[C@]1(C(=O)Nc3ccc(C#CC4=CCCCC4)cc31)[C@H]2c1ccc(OCCO)cc1,100*,0.088
O=C(Cn1ncn2c(cc3ccccc32)c1=O)NCc1ccc(Cl)cc1,-18,·
CCc1nnc(SC(CC)C(=O)NCc2ccc(C)cc2)c2cc3sccc3n12 (stereo unspecified),-14,·
COc1ccc(-c2cnnn2-c2ccc(NC(=O)c3ccccc3C(F)(F)F)cc2)cc1OC,35,·
CC(NC(=O)Cn1cc(C(=O)C2CCCCC2)c2ccccc21)c1ccccc1 (stereo unspecified),14,·
O=C(CSc1nccc(-c2csc(COc3ccccc3Cl)n2)n1)c1ccccc1,-3,·
O=C(COc1ccccc1Cl)Nc1cccc(NC(=O)c2ccco2)c1,-6,·
N#Cc1c2c(c(NCCN3CCCCC3)n3c1nc1ccccc13)CCC2,-3,·

# Compound activity deposited in PubChem BioAssay by Broad Institute.
